Assay [1] has as its target Albumin (Bos taurus) (UniProt P02769). Briefly: bovine serum albumin binders on microarray, profiling panel, artefact control for SMM control protein annotation, biochemical, small-molecule microarray, Alexa647 label, 635/667 nm fluorescence (AID 1118).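 Also: score merges 667 nm emission intensity and signal-to-noise per printed compound spot.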 The conditions noted are these: BSA-A647 binding, fluorescence 635 nm, higher = more signal.
Assay [2] can be described thus: small-molecule microarray binders of probe aXIP, primary screen, biochemical, NeuroSMM set, 635/667 nm fluorescence (AID 1119).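 Also: probe is the protein aXip251-270 applied at 1 µg/mL to compound-printed slides; binding of probe to printed compounds measured as 667 nm fluorescence plus signal to noise.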 The note with it: higher = more signal, called active from +8 up or from −8 down.
A short description of assay [3]: small-molecule binders of probe aNOTCH3, primary screen, biochemical, small-molecule microarray, 635/667 nm fluorescence (AID 1120).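 Also: probe is a biotin-tagged antibody raised against NOTCH3 rather than NOTCH3 protein; score merges spot fluorescence near 667 nm with spot signal to noise.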 The note with it: higher = more signal.
Assay [4] in a line: small-molecule binders of probe aNOTCH2, primary screen, biochemical, small-molecule microarray, 635/667 nm fluorescence (AID 1121).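 Also: score merges feature fluorescence read at 667 nm with its signal to noise.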 The note with it: higher = more signal.
For assay [5], the target named is Carbonic anhydrase 2 (Homo sapiens) (UniProt P00918). Briefly: CAII small-molecule binders, profiling panel, biochemical, small-molecule microarray, Alexa647-labelled CAII (AID 1122). The note with it: CAII-A647 binding fluorescence, higher = more signal.
The nature of assay [6]: COS7 lysate on small-molecule microarray, probe aHis, 635 nm (AID 1123).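 Also: z-score combines 667nm fluorescence intensity with signal-to-noise per printed compound spot.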 The note with it: COS7 cell lysate, fluorescence, higher = more signal.
A short description of assay [7]: compound binding in COS7 lysate, probe aLAP1, primary screen, cell lysate, small-molecule microarray (AID 1124).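 Also: lysate comes from COS7 cells expressing LAP1 and is applied at 0.3 µg/mL; score merges spot fluorescence near 667 nm with signal-to-noise over triplicate slides.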 The conditions noted are these: probe aLAP1, fluorescence, higher = more signal.
For assay [8], the system named is Sam68 (KHDRBS1). Kind of assay: Sam68 small-molecule binders, primary screen, biochemical, small-molecule microarray, 635 nm fluorescence (AID 1125).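 Also: score merges 667 nm channel intensity with signal to noise over triplicate slides.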 The conditions noted are these: small-molecule microarray binding, higher = more signal.
The subject of assay [9] is Chordin-like protein 2 (CHRDL2). Briefly: CHRDL2 small-molecule binders, primary screen, biochemical, small-molecule microarray, 635 nm fluorescence (AID 1126).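 Also: printed compound slides probed with Chrdl2 protein at 4 µg/mL for 1 h at 4 C; score merges 667 nm emission intensity with signal to noise over three replicate slides.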 The conditions noted are these: small-molecule microarray binding, fluorescence 635 nm; higher = more signal.
The target of assay [10] is Concanavalin-A (Canavalia ensiformis) (UniProt P02866). Briefly: ConA small-molecule binders, primary screen, artefact control for SMM control protein annotation, biochemical, small-molecule microarray, Alexa647 label, 635 nm (AID 1127).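 Also: z combines 667 nm emission intensity with signal-to-noise across three replicate slides.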 The note with it: ConA-A647 binding fluorescence, higher = more signal.
Concanavalin-A (Canavalia ensiformis), sequence (P02866 whole entry, looked up): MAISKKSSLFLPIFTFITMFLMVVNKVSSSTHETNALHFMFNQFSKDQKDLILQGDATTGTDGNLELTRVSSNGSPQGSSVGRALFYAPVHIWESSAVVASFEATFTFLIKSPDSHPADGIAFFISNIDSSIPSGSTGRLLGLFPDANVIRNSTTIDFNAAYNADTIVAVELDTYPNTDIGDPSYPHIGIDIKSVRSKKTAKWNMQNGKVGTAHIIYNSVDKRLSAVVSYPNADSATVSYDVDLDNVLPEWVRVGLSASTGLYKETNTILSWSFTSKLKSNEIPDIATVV
Assay [11] is described as follows: anti-His antibody binders, primary screen, artefact control for SMM control protein annotation, biochemical, small-molecule microarray, 635 nm fluorescence (AID 1128).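 Also: score merges feature fluorescence with signal-to-noise for each printed compound spot.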 The note with it: anti-His Alexa647 antibody binding, higher = more signal.
Assay [12] concerns Human papillomavirus type 1a E7 protein (residues 1-88). Briefly: HPV1a E7 small-molecule binders, primary screen, biochemical, small-molecule microarray, residues 1-88, 635 nm (AID 1129). The conditions noted are these: small-molecule microarray binding, fluorescence 635 nm; higher = more signal.
Assay [13] addresses Focal adhesion kinase 1 (Homo sapiens) (UniProt Q05397). Kind of assay: small-molecule microarray binders of FAK, primary screen, biochemical, 635/667 nm fluorescence, BSA, DTT (AID 1130).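 Also: composite of spot emission at 667 nm and signal to noise over triplicate slides.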 The note with it: PTK2 binding, 635 nm fluorescence, higher = more signal.
Assay [14] relates to Fibrinogen (Alexa647-labelled). Kind of assay: fibrinogen binders on compound microarrays, profiling panel, artefact control for SMM control-protein annotation, biochemical, small-molecule microarray, 635/667 nm fluorescence (AID 1131).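 Also: z-score merges 667 nm fluorescence with per-spot signal-to-noise over triplicate slides.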 The note with it: fibrinogen-A647 binding fluorescence, higher = more signal.
Assay [15] addresses Follistatin (Homo sapiens) (UniProt P19883). Kind of assay: follistatin binders on small-molecule microarrays, primary screen, biochemical, small-molecule microarray, 635/667 nm fluorescence (AID 1132). The note with it: FST binding, 635 nm fluorescence, higher = more signal.
For assay [16], the target named is Fibroblast growth factor 2 (Homo sapiens) (UniProt P09038). Kind of assay: FGF2 binders on small-molecule microarrays, primary screen, biochemical, small-molecule microarray, 635/667 nm fluorescence (AID 1133). The conditions noted are these: small-molecule microarray binding, FGF2, fluorescence 635/667; higher = more signal.
Fibroblast growth factor 2 (Homo sapiens), sequence (P09038 whole entry, looked up): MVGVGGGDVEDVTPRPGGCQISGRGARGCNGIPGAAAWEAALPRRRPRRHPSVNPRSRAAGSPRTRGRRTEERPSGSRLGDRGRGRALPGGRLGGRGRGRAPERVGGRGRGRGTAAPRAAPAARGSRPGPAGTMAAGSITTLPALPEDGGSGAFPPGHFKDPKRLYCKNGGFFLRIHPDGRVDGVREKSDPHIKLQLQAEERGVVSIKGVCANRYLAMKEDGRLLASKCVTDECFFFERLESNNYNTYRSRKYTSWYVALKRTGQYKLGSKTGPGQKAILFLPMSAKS
Assay [17] can be described thus: mitochondrial membrane potential change in A549 cells, profiling panel, cell-based, JC-1 fluorescence, basal, 24 h, 100 nL (AID 1138).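 Also: A549 lung adenocarcinoma cells under basal conditions with no added stimulus; test concentration not given here.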 The note with it: higher = more signal.
The subject of assay [18] is Lefty1. Kind of assay: Lefty1 binders on small-molecule microarrays, primary screen, biochemical, small-molecule microarray, 635/667 nm fluorescence (AID 1139). The note with it: small-molecule microarray binding, fluorescence 635/667; higher = more signal.
In assay [19] the test system is wheat germ agglutinin (Triticum aestivum), Alexa647-labelled. Kind of assay: wheat germ agglutinin binders on compound microarrays, profiling panel, artefact control for SMM control-protein annotation, biochemical, small-molecule microarray, 635/667 nm fluorescence (AID 1140).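 Also: score merges 667 nm feature emission with signal to noise over triplicate slides.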 The note with it: WGA-A647 binding, 635 nm fluorescence, higher = more signal.
Assay [20] addresses Luciferin 4-monooxygenase (Photinus pyralis) (UniProt P08659). Kind of assay: firefly luciferase enzyme inhibitors, primary screen, biochemical, luminescence, purified enzyme, 2006 set (AID 1141).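 Also: cell-free assay with purified firefly luciferase at 100 ng per well in PBS; test concentration not given here.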 The note with it: SteadyGlo luminescence, 30 min, higher = more signal, called active from +8 up or from −8 down.

Calls of active or inactive are those of the source.

Follistatin (Homo sapiens), sequence (P19883 whole entry, looked up): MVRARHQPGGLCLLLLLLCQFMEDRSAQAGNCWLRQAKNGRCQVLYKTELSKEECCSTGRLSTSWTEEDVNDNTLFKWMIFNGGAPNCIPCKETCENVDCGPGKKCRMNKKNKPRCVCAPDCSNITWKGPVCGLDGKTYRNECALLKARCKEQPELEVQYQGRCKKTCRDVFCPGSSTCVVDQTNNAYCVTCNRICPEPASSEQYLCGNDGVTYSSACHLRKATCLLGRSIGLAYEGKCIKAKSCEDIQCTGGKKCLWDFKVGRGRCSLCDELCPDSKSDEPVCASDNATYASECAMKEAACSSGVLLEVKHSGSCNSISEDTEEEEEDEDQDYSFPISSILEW
Focal adhesion kinase 1 (Homo sapiens), sequence (Q05397 whole entry, looked up): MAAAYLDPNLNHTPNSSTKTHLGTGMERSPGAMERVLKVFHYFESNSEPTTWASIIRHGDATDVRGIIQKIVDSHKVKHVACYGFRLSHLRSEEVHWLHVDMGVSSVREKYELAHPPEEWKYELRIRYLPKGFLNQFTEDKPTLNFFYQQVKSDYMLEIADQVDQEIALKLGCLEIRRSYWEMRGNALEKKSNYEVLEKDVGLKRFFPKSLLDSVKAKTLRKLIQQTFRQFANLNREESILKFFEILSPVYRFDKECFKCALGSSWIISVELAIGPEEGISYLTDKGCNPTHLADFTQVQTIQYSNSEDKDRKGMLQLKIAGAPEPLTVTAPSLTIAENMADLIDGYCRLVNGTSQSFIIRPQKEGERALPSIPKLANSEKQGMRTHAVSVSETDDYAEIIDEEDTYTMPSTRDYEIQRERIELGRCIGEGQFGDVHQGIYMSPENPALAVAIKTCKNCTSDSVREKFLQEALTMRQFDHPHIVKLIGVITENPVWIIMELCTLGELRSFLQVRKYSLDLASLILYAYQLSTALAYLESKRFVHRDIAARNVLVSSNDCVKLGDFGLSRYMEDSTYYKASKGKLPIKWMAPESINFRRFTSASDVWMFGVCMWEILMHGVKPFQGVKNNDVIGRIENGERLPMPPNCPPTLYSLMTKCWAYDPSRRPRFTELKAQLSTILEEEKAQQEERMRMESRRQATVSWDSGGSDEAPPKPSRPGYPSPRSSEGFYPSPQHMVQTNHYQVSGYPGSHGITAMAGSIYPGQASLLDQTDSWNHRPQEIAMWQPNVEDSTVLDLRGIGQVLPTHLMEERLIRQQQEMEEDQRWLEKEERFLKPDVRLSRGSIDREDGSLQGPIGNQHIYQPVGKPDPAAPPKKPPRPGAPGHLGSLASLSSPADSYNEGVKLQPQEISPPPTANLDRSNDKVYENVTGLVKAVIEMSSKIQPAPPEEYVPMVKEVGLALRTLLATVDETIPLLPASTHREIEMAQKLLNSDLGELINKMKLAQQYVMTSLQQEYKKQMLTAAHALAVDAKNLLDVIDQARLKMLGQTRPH
Albumin (Bos taurus), sequence (P02769 whole entry, looked up): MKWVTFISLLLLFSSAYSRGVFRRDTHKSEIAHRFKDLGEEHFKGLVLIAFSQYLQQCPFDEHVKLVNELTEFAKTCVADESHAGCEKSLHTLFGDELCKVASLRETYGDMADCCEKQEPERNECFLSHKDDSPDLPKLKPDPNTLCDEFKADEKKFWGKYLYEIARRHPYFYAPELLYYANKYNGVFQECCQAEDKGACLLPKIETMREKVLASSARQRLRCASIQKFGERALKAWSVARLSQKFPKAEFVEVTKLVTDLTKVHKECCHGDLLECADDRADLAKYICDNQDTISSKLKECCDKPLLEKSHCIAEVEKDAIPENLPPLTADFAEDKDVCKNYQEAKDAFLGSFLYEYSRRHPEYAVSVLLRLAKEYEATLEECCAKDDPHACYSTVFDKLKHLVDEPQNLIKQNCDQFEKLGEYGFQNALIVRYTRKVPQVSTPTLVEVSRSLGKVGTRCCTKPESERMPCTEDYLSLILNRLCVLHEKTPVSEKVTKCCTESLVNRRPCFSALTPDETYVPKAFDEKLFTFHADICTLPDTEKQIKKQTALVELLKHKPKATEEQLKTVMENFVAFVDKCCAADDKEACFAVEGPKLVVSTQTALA
Luciferin 4-monooxygenase (Photinus pyralis), sequence (P08659 whole entry, looked up): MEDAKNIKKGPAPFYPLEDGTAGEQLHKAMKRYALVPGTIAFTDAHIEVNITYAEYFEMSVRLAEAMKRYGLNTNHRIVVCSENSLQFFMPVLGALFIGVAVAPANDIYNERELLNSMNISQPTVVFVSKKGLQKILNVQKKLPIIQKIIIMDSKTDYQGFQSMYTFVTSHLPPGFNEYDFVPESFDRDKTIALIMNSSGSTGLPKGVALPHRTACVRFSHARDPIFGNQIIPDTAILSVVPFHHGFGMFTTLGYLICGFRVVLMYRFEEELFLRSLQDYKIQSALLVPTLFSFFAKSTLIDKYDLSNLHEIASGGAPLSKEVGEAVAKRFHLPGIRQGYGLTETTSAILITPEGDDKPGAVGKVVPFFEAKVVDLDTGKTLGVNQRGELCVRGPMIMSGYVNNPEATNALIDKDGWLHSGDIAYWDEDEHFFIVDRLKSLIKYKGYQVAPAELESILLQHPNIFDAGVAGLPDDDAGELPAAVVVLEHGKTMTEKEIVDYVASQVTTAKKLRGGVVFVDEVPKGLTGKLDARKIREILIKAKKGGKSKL

Take `O=C(O)[C@H](Cc1ccccc1)n1cc(-c2ccccc2)nn1`: the composite z-score in [1] was 0.0644; in [3], -0.0313; in assay [4] it was -0.164; in assay [5] it was 0.155; in [6] it was -0.065; in assay [7], 0.277. For the same molecule, the composite z-score was determined as 0.187 in assay [8]; 0.238 in assay [9]; 0.362 in assay [10]; 0.347 in [11]; 0.6 in assay [12]; 0.218 in assay [13]. Also, the composite z-score in assay [14] worked out at 0.368; in assay [15], 0.571; in [16], 0.607; in assay [18], 0.206; in assay [19], 0.651. Moreover, in assay [2], the composite Z-score is 0.52 (inactive). For the same molecule, the results for the z-score in assay [17] and in [20] were -0.469 and 0.899 (inactive), respectively.
`COC(=O)c1c2oc(c1C(=O)OC)C(=O)NC1(CCCCC1)c1cn(nn1)C[C@H](Cc1ccccc1)NC(=O)N[C@H](CO)CC2`: the composite z-score was 0.692 in assay [1]; -0.207 in [3]; -0.167 in [4]; 0.269 in assay [5]; 1.75 in assay [6]; -0.0871 in assay [7]. The composite z-score is 0.789 in assay [8]; 0.296 in [9]; 0.91 in assay [10]; 0.842 in assay [11]; 0.494 in assay [12]; 0.244 in assay [13]. For the same molecule, the composite z-score amounted to 0.94 in assay [14]; 0.437 in [15]; 0.0141 in [16]; 0.609 in assay [18]; 0.831 in [19]. In addition, the composite Z-score in assay [2] is 0.992 (inactive). Moreover, the z-score in assay [17] is 0.304; in assay [20] it was 0.893 (inactive).
In the case of `COc1ccc(-c2cc3c(c(Cc4ccccc4)n2)[Si](C(C)C)(C(C)C)OC3)cn1`, the composite z-score is -0.832 in [1]; 0.0596 in assay [3]; -0.155 in assay [4]; -0.272 in assay [5]; -0.0385 in [6]; -0.124 in [7]. Also, the composite z-score in assay [8] is -0.0817; in assay [9] it was 0.21; in assay [10] it was -0.739; in assay [11], -0.356; in [12], -0.875; in [13], -0.0985. In addition, the composite z-score is -0.827 in [14]; -0.108 in assay [15]; -0.328 in assay [16]; -0.0455 in assay [18]; -0.351 in [19]. For the same molecule, the composite Z-score in [2] is 0.168 (inactive). Also, the figures for the z-score in assay [17] and in assay [20] were -0.687 and 0.892 (inactive), respectively.
On to `CCCCN1CC=CC23O[C@@H]4/C=C\CCCOC(=O)C4[C@H]2C(=O)N(CCCO)[C@@H]3C1=O` (stereo not given in full), for which the composite z-score in [1] was -0.314; in assay [3], -0.229; in assay [4] it was -0.18; in [5], 0.939; in assay [6] it was 1.28; in assay [7], 1.82. In addition, the composite z-score in assay [8] is -0.158; in assay [9], -0.824; in assay [10], -1.4; in assay [11], 2.36; in [12], -0.43; in assay [13] it was -0.226. Further, the composite z-score in [14] was -1.73; in [15], -0.98; in assay [16] it was -0.251; in [18] it was -0.0249; in assay [19] it was -0.151. For the same molecule, the composite Z-score in [2] is 0.949 (inactive). For the same molecule, the z-score is 0.259 in [17] and 0.633 (inactive) in assay [20].
On to `CC1CC/C=C\[C@H]2OC34C=CCN(Cc5ccccc5)C(=O)[C@H]3N(C(C)CO)C(=O)[C@@H]4C2C(=O)O1` (stereo not given in full), for which the composite z-score in assay [1] is -0.852; in assay [3] it was -0.0647; in [4], -0.0846; in assay [5], 0.331; in assay [6] it was -0.412; in assay [7], -0.0231. Also, the composite z-score in assay [8] was -0.99; in [9], -0.0576; in [10], -0.239; in [11] it was -0.216; in assay [12], -0.922; in [13] it was -0.286. In addition, the composite z-score in assay [14] was -0.696; in assay [15] it was 0.462; in [16], -0.005; in assay [18] it was 1.06; in assay [19], -0.626. Besides, the composite Z-score in [2] is -0.592 (inactive). Moreover, the values for the z-score in assay [17] and in [20] were 0.924 and -0.97 (inactive), respectively.
On to `COc1cc2c(cc1OC)CN(C(=O)[C@H]1[C@@H]3C(=O)O[C@@H](c4ccccc4)[C@@H](c4ccccc4)N3[C@@H](c3ccccc3OCCO)[C@]13C(=O)Nc1ccc(C#CCCO)cc13)CC2`, for which the composite z-score is 0.766 in assay [1]; 0.0268 in assay [3]; -0.118 in [4]; 0.383 in assay [5]; 0.935 in assay [6]; -0.0376 in assay [7]. Further, the composite z-score in assay [8] was found to be 1.33; in assay [9], 0.579; in [10], 1.11; in assay [11] it was 1.1; in assay [12] it was 1.2; in [13], 0.612. For the same molecule, the composite z-score in [14] was determined as 0.871; in assay [15], 1.18; in [16], 1.65; in assay [18] it was 1.13; in assay [19] it was 0.524. Further, the composite Z-score in assay [2] was 0.397 (inactive). In addition, the z-score in assay [17] is -0.486; in [20], -0.255 (inactive).

The values above are taken from PubChem BioAssay.
